# According to publication PMC7862700, “An all-to-all approach to the identification of sequence-specific readers for epigenetic DNA modifications on cytosine”:
# Legend:
# Assay in all cases: DAPPL (digital affinity profiling via proximity ligation, sequencing); 10 mM Tris-HCl pH 7.5, 50 mM NaCl, 1 mM DTT, 4% glycerol, room temperature, 30 min; GST-TFs on glutathione beads, 16-mer random dsDNA library, 0.1% formaldehyde crosslink after washing; high values mean tight binding
# FEV = molecular target: T1, FEV (Homo sapiens, UniProt Q99581 1-238); conditions: protein: recombinant; tags: N-terminal GST; dsDNA, one strand shown
# T1 sequence: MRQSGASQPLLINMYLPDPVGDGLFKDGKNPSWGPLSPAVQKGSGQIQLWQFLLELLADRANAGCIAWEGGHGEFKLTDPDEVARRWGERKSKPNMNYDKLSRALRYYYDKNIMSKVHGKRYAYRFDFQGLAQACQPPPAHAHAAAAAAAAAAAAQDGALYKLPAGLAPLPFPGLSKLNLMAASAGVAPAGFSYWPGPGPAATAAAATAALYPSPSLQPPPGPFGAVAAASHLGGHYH
# In short: (§1)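 Yeast served to express human transcription factors as GST fusions, which were then captured on glutathione beads and labelled with DNA barcodes. Pooled with a tag-only sample, they were incubated with 200 nmole of a 16-mer random double-stranded DNA library for 30 min at room temperature in Tris/NaCl/DTT/glycerol buffer, washed, crosslinked with 0.1% formaldehyde, ligated by proximity, amplified by PCR and sequenced. Dividing each hexamer's read frequency for a factor by its frequency for the tag-only sample gives the binding signal.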
# ETV5 = ETV5 (Homo sapiens, UniProt P41161 1-510); conditions: protein: recombinant; tags: N-terminal GST; dsDNA, one strand shown
# In short: as §1
# HSF1 = HSF1 (Homo sapiens, UniProt Q00613 1-529); conditions: protein: recombinant; tags: N-terminal GST; chain copies: 3; dsDNA, one strand shown
# In short: as §1
# SPIC = molecular target: T2, SPIC (Homo sapiens, UniProt Q8N5J4 1-248); conditions: protein: recombinant; tags: N-terminal GST; dsDNA, one strand shown
# T2 sequence: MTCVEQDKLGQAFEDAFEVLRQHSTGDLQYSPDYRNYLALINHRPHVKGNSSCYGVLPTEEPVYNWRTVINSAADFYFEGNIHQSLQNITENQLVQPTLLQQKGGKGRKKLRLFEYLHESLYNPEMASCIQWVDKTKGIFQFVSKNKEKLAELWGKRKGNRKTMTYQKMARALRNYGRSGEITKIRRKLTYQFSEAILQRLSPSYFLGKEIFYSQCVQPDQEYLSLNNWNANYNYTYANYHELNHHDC
# In short: as §1
# ELF4 = ELF4 (Homo sapiens, UniProt Q99607 1-663); conditions: protein: recombinant; tags: N-terminal GST; dsDNA, one strand shown
# In short: as §1
# ELK4 = molecular target: T3, ELK4 (Homo sapiens, UniProt P28324-2 1-405); conditions: protein: recombinant; tags: N-terminal GST; dsDNA, one strand shown
# T3 sequence: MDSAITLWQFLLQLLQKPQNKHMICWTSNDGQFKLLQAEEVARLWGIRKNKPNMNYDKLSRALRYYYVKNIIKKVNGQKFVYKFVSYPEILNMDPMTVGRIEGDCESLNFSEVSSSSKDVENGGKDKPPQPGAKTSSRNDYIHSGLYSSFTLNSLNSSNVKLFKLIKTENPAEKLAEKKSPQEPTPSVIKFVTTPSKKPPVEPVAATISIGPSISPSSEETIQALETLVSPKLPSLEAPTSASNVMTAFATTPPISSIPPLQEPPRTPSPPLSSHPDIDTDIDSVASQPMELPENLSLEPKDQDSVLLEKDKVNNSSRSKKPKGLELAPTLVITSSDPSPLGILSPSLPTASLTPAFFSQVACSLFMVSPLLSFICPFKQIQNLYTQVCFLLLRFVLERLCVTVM
# In short: as §1
# ETV2 = molecular target: T4, ETV2 (Homo sapiens, UniProt O00321 1-342); conditions: protein: recombinant; tags: N-terminal GST; dsDNA, one strand shown
# T4 sequence: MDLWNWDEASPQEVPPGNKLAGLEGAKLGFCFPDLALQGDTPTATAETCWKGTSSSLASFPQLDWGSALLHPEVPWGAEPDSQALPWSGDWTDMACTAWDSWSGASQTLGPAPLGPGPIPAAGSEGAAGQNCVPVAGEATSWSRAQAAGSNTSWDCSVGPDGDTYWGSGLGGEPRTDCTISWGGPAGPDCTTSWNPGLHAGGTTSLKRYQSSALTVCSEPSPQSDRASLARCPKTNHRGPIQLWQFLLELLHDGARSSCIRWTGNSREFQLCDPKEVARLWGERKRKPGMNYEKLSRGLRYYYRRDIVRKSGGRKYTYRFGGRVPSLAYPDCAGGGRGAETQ
# In short: as §1
# ELF3 = molecular target: T5, ELF3 (Homo sapiens, UniProt P78545 1-371); conditions: protein: recombinant; tags: N-terminal GST; dsDNA, one strand shown
# T5 sequence: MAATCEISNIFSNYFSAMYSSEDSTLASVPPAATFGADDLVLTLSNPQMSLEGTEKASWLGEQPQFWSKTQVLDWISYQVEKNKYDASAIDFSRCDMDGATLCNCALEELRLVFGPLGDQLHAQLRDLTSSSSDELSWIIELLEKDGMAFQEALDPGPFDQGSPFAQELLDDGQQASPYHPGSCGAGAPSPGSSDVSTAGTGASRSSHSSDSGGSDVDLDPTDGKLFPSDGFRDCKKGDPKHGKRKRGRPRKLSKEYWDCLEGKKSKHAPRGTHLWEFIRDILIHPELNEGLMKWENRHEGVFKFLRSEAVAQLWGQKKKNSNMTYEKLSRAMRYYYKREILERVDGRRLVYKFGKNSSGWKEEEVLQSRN
# In short: as §1
# CRX = CRX (Homo sapiens, UniProt O43186 1-299); conditions: protein: recombinant; tags: N-terminal GST; dsDNA, one strand shown
# In short: as §1
# ETV1 = ETV1 (Homo sapiens, UniProt P50549 1-477); conditions: protein: recombinant; tags: N-terminal GST; dsDNA, one strand shown
# In short: as §1
# ERF = molecular target: T6, ERF (Homo sapiens, UniProt P50548 1-548); conditions: protein: recombinant; tags: N-terminal GST; dsDNA, one strand shown
# T6 sequence: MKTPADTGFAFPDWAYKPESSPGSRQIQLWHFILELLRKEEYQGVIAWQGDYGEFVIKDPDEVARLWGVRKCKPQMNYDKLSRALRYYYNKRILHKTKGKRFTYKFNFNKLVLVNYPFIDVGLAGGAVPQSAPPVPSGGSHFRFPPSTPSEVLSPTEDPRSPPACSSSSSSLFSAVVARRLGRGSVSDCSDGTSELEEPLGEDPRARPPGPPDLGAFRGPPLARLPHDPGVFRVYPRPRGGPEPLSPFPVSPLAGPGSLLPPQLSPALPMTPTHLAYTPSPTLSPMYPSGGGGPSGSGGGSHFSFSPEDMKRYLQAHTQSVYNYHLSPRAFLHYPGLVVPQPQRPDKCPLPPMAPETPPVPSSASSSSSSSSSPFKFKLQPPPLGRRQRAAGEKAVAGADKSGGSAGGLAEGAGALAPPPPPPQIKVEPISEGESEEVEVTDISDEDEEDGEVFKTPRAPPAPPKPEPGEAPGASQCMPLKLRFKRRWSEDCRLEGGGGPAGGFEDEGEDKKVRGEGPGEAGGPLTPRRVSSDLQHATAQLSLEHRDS
# In short: as §1
# ETV3L = molecular target: T7, ETV3L (Homo sapiens, UniProt Q6ZN32 1-361); conditions: protein: recombinant; tags: N-terminal GST; dsDNA, one strand shown
# T7 sequence: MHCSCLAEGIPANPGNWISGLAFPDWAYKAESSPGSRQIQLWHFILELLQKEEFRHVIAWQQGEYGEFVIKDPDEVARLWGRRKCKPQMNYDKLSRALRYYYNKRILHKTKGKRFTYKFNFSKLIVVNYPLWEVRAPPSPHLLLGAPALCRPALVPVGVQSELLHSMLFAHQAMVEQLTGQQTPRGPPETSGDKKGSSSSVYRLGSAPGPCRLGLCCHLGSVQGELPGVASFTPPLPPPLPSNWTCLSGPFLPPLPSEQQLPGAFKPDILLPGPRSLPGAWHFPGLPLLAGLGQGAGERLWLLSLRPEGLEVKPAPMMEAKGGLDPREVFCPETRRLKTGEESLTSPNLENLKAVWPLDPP
# In short: as §1
# ETS2 = molecular target: T8, ETS2 (Homo sapiens, UniProt P15036 1-469); conditions: protein: recombinant; tags: N-terminal GST; dsDNA, one strand shown
# T8 sequence: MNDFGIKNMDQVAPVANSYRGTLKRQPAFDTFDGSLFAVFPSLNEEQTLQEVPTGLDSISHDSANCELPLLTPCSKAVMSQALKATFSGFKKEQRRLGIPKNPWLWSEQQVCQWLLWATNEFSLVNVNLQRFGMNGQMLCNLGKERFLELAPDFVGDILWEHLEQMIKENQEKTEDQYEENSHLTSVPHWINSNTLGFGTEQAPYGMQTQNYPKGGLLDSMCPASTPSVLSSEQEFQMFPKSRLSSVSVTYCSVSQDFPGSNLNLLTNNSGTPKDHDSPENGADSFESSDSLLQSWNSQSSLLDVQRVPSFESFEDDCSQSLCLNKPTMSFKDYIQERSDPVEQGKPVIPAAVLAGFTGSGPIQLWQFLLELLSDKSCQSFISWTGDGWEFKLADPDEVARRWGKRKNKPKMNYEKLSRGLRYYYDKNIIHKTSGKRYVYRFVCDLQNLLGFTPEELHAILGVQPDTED
# In short: as §1
# ETV7 = molecular target: T9, ETV7 (Homo sapiens, UniProt Q9Y603 1-341); conditions: protein: recombinant; tags: N-terminal GST; dsDNA, one strand shown
# T9 sequence: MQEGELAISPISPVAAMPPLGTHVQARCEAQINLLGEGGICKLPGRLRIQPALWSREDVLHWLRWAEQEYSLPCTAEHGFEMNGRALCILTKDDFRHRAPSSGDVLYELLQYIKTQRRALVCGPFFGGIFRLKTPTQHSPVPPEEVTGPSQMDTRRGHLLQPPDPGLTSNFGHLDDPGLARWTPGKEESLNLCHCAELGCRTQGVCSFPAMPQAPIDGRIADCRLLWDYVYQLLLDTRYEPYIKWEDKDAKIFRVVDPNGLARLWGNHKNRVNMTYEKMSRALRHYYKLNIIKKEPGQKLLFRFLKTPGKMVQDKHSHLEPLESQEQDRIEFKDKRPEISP
# In short: as §1
# ELF5 = molecular target: T10, ELF5 (Homo sapiens, UniProt Q9UKW6-2 1-255); conditions: protein: recombinant; tags: N-terminal GST; dsDNA, one strand shown
# T10 sequence: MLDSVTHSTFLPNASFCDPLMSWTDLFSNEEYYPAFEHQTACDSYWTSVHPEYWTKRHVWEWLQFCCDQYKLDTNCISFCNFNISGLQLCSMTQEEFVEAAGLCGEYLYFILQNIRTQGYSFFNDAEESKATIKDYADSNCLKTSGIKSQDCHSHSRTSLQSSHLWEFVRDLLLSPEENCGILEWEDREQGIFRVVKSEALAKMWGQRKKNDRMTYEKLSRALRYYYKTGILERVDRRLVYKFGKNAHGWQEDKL
# In short: as §1
# ETV3 = molecular target: T11, ETV3 (Homo sapiens, UniProt P41162-2 1-143); conditions: protein: recombinant; tags: N-terminal GST; dsDNA, one strand shown
# T11 sequence: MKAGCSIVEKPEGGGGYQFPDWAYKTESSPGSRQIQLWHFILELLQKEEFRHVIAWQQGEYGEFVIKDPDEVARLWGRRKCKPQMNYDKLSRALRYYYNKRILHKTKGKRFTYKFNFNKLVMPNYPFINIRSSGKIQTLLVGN
# In short: as §1
# ETV6 = ETV6 (Homo sapiens, UniProt P41212 1-452); conditions: protein: recombinant; tags: N-terminal GST; dsDNA, one strand shown
# In short: as §1
# ELF4, sequence (Q99607 whole entry): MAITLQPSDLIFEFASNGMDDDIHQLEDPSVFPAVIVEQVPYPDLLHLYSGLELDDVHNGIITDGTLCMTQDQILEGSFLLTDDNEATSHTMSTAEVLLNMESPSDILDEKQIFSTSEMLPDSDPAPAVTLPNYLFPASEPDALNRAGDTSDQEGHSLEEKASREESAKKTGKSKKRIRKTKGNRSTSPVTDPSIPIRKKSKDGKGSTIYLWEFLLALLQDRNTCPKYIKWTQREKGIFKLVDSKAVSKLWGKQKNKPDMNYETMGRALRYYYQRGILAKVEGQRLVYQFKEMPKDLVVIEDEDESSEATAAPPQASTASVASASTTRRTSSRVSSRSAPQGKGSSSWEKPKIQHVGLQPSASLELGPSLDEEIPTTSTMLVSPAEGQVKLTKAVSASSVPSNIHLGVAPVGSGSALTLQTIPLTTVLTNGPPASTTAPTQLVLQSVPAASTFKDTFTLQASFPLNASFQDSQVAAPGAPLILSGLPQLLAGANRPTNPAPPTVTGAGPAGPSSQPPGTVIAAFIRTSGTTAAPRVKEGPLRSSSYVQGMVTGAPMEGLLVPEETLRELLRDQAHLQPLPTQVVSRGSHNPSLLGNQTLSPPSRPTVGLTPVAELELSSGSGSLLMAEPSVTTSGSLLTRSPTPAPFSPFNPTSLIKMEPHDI
# HSF1, sequence (Q00613 whole entry): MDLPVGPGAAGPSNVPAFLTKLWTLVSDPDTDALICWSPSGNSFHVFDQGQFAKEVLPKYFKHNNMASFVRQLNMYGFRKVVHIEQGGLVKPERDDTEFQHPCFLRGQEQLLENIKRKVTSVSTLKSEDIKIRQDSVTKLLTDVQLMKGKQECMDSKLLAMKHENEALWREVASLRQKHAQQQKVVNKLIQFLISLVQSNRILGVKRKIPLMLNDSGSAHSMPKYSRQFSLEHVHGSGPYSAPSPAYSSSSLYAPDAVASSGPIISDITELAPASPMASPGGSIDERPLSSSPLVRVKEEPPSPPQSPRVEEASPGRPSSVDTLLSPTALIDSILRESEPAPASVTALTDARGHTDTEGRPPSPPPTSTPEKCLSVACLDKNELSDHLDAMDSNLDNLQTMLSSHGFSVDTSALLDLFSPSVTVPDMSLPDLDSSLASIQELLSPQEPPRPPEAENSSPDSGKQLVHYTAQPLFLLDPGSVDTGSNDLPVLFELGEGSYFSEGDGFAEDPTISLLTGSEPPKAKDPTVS
# ETV1, sequence (P50549 whole entry): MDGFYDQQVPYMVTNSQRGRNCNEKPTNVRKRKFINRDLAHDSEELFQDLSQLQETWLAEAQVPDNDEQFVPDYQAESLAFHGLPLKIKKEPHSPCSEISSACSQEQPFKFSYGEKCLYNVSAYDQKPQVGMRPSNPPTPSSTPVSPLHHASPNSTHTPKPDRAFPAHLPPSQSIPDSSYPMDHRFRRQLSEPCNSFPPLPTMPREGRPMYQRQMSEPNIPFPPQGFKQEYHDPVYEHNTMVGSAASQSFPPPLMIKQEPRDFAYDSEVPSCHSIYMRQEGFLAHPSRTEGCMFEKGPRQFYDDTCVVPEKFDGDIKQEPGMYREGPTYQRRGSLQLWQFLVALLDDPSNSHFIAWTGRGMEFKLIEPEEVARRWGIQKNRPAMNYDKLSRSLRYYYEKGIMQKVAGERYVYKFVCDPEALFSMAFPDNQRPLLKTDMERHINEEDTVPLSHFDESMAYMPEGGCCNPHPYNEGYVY
# CRX, sequence (O43186 whole entry): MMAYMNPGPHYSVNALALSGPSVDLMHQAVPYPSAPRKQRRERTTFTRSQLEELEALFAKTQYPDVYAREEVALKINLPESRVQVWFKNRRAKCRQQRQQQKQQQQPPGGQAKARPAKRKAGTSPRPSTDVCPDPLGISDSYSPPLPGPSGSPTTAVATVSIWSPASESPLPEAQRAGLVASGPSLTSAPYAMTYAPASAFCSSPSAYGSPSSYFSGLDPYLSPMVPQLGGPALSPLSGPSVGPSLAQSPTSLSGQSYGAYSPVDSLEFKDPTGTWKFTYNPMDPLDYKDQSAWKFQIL
# ETV5, sequence (P41161 whole entry): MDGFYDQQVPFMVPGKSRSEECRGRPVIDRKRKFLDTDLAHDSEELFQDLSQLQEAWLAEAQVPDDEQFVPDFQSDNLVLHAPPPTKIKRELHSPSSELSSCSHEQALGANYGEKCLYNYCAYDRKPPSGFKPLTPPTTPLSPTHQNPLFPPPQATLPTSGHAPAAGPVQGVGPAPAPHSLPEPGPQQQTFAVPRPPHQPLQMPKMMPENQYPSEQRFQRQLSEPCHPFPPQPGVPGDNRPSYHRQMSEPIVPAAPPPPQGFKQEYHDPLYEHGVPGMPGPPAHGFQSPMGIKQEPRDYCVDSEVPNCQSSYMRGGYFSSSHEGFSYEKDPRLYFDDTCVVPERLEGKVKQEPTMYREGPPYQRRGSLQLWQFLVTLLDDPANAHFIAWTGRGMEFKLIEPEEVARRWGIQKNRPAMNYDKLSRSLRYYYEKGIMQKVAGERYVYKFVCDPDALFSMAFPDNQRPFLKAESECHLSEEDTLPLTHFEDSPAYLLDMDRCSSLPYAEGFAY
# ETV6, sequence (P41212 whole entry): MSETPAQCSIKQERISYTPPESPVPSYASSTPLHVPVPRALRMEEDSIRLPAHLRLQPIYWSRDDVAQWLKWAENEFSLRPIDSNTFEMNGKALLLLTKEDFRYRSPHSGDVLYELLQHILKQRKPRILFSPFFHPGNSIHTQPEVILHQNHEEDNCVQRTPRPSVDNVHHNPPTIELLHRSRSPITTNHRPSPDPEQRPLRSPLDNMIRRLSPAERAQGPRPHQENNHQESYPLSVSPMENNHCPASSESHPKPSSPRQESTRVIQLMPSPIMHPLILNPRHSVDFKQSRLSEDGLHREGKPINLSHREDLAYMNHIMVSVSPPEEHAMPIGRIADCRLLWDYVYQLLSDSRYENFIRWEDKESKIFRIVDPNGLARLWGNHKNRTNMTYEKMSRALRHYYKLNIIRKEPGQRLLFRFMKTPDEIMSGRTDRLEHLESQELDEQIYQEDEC
sequence,measurement,setting,value
GAATCT,binding signal,FEV,"1.03 fold enrichment (6-mer frequency, TF over GST control)"
same,binding signal,ETV5,"1.13 fold enrichment (6-mer frequency, TF over GST control)"
same,binding signal,HSF1,"1.76 fold enrichment (6-mer frequency, TF over GST control)"
same,binding signal,SPIC,"1.05 fold enrichment (6-mer frequency, TF over GST control)"
same,binding signal,ELF4,"1.07 fold enrichment (6-mer frequency, TF over GST control)"
same,binding signal,ELK4,"1.08 fold enrichment (6-mer frequency, TF over GST control)"
same,binding signal,ETV2,"1.2 fold enrichment (6-mer frequency, TF over GST control)"
same,binding signal,ELF3,"1.03 fold enrichment (6-mer frequency, TF over GST control)"
same,binding signal,CRX,"1.21 fold enrichment (6-mer frequency, TF over GST control)"
same,binding signal,ETV1,"1.08 fold enrichment (6-mer frequency, TF over GST control)"
same,binding signal,ERF,"1.17 fold enrichment (6-mer frequency, TF over GST control)"
same,binding signal,ETV3L,"1.05 fold enrichment (6-mer frequency, TF over GST control)"
same,binding signal,ETS2,"1.08 fold enrichment (6-mer frequency, TF over GST control)"
same,binding signal,ETV7,"1.03 fold enrichment (6-mer frequency, TF over GST control)"
same,binding signal,ELF5,"1.07 fold enrichment (6-mer frequency, TF over GST control)"
same,binding signal,ETV3,"1.13 fold enrichment (6-mer frequency, TF over GST control)"
same,binding signal,ETV6,"1.06 fold enrichment (6-mer frequency, TF over GST control)"
